Measured values published in PubChem BioAssay AID1159580 (chemical genetic matrix, 2015).
“And” between values parts separate entries of the source, which are not always exact repeats. Equal entries are not always repeated. Hit rate of the full screen: of about 5,500 compounds, about 2,000 (36%) were called active. Inconclusive results (about 18%) are left out. Rule as the data show it: active = normalized growth mostly below about 0.91 (no sharp cut-off); inconclusive = no clear call, values can overlap the other calls; inactive = mostly above about 0.92. This is one part of the list.

Experiment: chemical genetic growth profiling, strain panel (AID 1159580);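 also: tested at 20 µM; growth read once vehicle control cultures reached saturation at 30 °C; 1 = growth at the plate median or of vehicle wells; lower values mean less growth of the strain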
Settings: S. cerevisiae deletion strains, growth OD

Measured: normalized growth

CCC(C)C(=O)OC1[C@@H]2CC3=C4CC(=O)O[C@@H](c5ccoc5)[C@]4(C)CCC3[C@@](C)(C2=O)[C@@H](CC(=O)OC)C1(C)C (stereo not given in full)
inactive: locus YAL021C, strain ccr4, stronger effect = lower value 1.02 | locus YAL026C, strain drs2, stronger effect = lower value 1.01 | locus YAL030W, strain snc1, stronger effect = lower value 1.01 | locus YBL061C, strain skt5, stronger effect = lower value 1.01 | locus YBR009C, strain hhf1, stronger effect = lower value 1.01 | locus YBR021W, strain FUR4, stronger effect = lower value 1 | locus YBR023C, strain chs3, stronger effect = lower value 1 | locus YBR171W, strain sec66, stronger effect = lower value 1.01 | locus YBR229C, strain ROT2, stronger effect = lower value 0.999 | locus YBR231C, strain swc5, stronger effect = lower value 1.01 | locus YBR279W, strain paf1, stronger effect = lower value 1.01 | locus YCL011C, strain gbp2, stronger effect = lower value 1.01 | locus YCL016C, strain dcc1, stronger effect = lower value 1.01 | locus YCL029C, strain bik1, stronger effect = lower value 1 | locus YCL061C, strain MRC1, stronger effect = lower value 1 | locus YCL069W, strain vba3, stronger effect = lower value 1.02 | locus YCR088W, strain abp1, stronger effect = lower value 1 | locus YDL005C, strain med2, stronger effect = lower value 1 | locus YDL035C, strain GPR1, stronger effect = lower value 0.987 | locus YDL040C, strain nat1, stronger effect = lower value 0.991 | locus YDL074C, strain BRE1, stronger effect = lower value 1.01 | locus YDL101C, strain DUN1, stronger effect = lower value 1.02 | locus YDL185W, strain tfp1, stronger effect = lower value 1.01 | locus YDL192W, strain arf1, stronger effect = lower value 0.994 | locus YDR001C, strain nth1, stronger effect = lower value 1 | locus YDR069C, strain doa4, stronger effect = lower value 0.992 | locus YDR101C, strain arx1, stronger effect = lower value 0.991 | locus YDR137W, strain rgp1, stronger effect = lower value 0.961 | locus YDR159W, strain sac3, stronger effect = lower value 0.998 | locus YDR162C, strain NBP2, stronger effect = lower value 0.995 | locus YDR195W, strain ref2 0.987 | locus YDR297W, strain sur2, stronger effect = lower value 1.01 | locus YDR318W, strain mcm21, stronger effect = lower value 1 | locus YDR334W, strain swr1, stronger effect = lower value 1 | locus YDR335W, strain msn5, stronger effect = lower value 1.01 | locus YDR388W, stronger effect = lower value 1.01 | locus YDR392W, strain spt3, stronger effect = lower value 0.979 | locus YDR502C, strain sam2, stronger effect = lower value 1.02 | locus YEL003W, strain gim4, stronger effect = lower value 1.01 | locus YEL037C, strain rad23, stronger effect = lower value 1.01 | locus YEL061C, strain CIN8 (second series), stronger effect = lower value 1.01 | locus YER015W, strain faa2, stronger effect = lower value 0.999 | locus YER016W, strain bim1, stronger effect = lower value 0.999 | locus YER110C, stronger effect = lower value 1.02 | locus YER111C, strain swi4, stronger effect = lower value 0.99 | locus YER155C, strain BEM2 (second series), stronger effect = lower value 1.01 | locus YER155C, strain BEM2, stronger effect = lower value 1.01 | locus YER167W, strain BCK2, stronger effect = lower value 1 | locus YFR010W, strain ubp6, stronger effect = lower value 1.02 | locus YGL078C, strain dbp3, stronger effect = lower value 1.02 | locus YGL086W, strain mad1, stronger effect = lower value 1 | locus YGL167C, strain pmr1, stronger effect = lower value 1.01 | locus YGL173C, strain kem1, stronger effect = lower value 1 | locus YGL227W, strain vid30, stronger effect = lower value 0.999 | locus YGL240W, strain doc1, stronger effect = lower value 0.989 | locus YGL248W, strain PDE1, stronger effect = lower value 1.01 | locus YGL253W, strain hxk2, stronger effect = lower value 1.03 | locus YGR078C, strain PAC10, stronger effect = lower value 1.02 | locus YGR135W, strain pre9, stronger effect = lower value 1.04 | locus YGR229C, strain SMI1, stronger effect = lower value 0.982 | locus YGR252W, strain gcn5, stronger effect = lower value 1.02 | locus YHR013C, strain ard1, stronger effect = lower value 1.01 | locus YHR027C, strain rpn1, stronger effect = lower value 0.994 | locus YHR030C, strain SLT2, stronger effect = lower value 0.959 | locus YHR079C, strain IRE1 (second series), stronger effect = lower value 1.01 | locus YHR079C, strain IRE1, stronger effect = lower value 0.95 | locus YHR094C, strain hxt1, stronger effect = lower value 1 | locus YHR129C, strain ARP1, stronger effect = lower value 1.01 | locus YHR142W, strain chs7, stronger effect = lower value 1.04 | locus YHR200W, strain rpn10, stronger effect = lower value 1 | locus YIL066C, strain RNR3, stronger effect = lower value 0.998 | locus YIL073C, strain SPO22, stronger effect = lower value 1.06 | locus YIL125W, strain kgd1, stronger effect = lower value 0.998 | locus YIR030C, strain dcg1, stronger effect = lower value 1 | locus YJL092W, strain hpr5, stronger effect = lower value 1 | locus YJL095W, strain BCK1 (second series), stronger effect = lower value 1 | locus YJL095W, strain BCK1, stronger effect = lower value 1.04 and 0.958 | locus YJL115W, strain asf1, stronger effect = lower value 1 | locus YJL129C, strain trk1, stronger effect = lower value 1.01 | locus YJL134W, strain LCB3, stronger effect = lower value 1 | locus YJL154C, strain vps35, stronger effect = lower value 1 | locus YJL164C, strain tpk1, stronger effect = lower value 1.02 | locus YJL166W, strain qcr8, stronger effect = lower value 1.01 | locus YJL168C, strain set2, stronger effect = lower value 1.01 | locus YJL187C, strain SWE1 (second series), stronger effect = lower value 1.03
